Drawing on PubChem BioAssay (EPA / NIEHS), this text covers AC50 and outcome for 18 compounds.

In general, AC50 refers to the concentration at which the activity in the assay is half-maximal.

More than one record can exist for a structure, and the calls need not agree. Activity calls are given as the source filed them. How the source made its calls: active means hit-call score of the fitted dose curve at least 0.9, where 1 is the maximum; inactive means score below 0.9.

Read-out in assay [1]: Interferon-gamma inducible Protein 10 (IP10), CXCL10 (gene 3627)
The assay is described as follows: BSK_hDFCGF_IP10: BioMAP Diversity Plus: hDFCGF Assay for Interferon-gamma inducible Protein 10 (IP10) Biomarker Activity (AID 2283053). Conditions: primary human foreskin fibroblasts; actives raise or lower the signal. The procedure, abridged: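 ELISA read-out of IP-10 (CXCL10) from primary human skin fibroblasts, 24 h after compound addition. Gain or loss of signal versus DMSO baseline, bidirectional curve fitting.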

Read-out in assay [2]: Urokinase-type plasminogen activator receptor (uPAR), PLAUR (gene 5329)
The assay is described as follows: BSK_CASM3C_uPAR: BioMAP Diversity Plus: CASM3C Assay for Urokinase-type plasminogen activator receptor (uPAR) Biomarker Activity (AID 2283054).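 Further: cell-surface uPAR protein level quantified by ELISA.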 Conditions: primary human coronary artery smooth muscle cells; actives raise or lower the signal.

Read-out in assay [3]: Vascular cell adhesion molecule 1 (VCAM1), VCAM1 (gene 7412)
The assay is described as follows: BSK_CASM3C_VCAM1: BioMAP Diversity Plus: CASM3C Assay for Vascular cell adhesion molecule 1 (VCAM1) Biomarker Activity (AID 2283055).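 Further: VCAM-1 protein level quantified by ELISA on the cells.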 Conditions: primary human coronary artery smooth muscle cells; actives raise or lower the signal.

Read-out in assay [4]: Collagen III, COL3A1 (gene 1281)
The assay is described as follows: BSK_hDFCGF_CollagenIII: BioMAP Diversity Plus: hDFCGF Assay for Collagen III Biomarker Activity (AID 2283056). Particulars: primary human foreskin fibroblasts; actives raise or lower the signal. The method in brief: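 Response relative to DMSO, fitted in both directions, reflects ELISA-measured collagen III in human primary skin fibroblasts 24 h after compound addition.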

Read-out in assay [5]: Epidermal growth factor receptor (EGFR), EGFR (gene 1956)
The assay is described as follows: BSK_hDFCGF_EGFR: BioMAP Diversity Plus: hDFCGF Assay for Epidermal growth factor receptor (EGFR) Biomarker Activity (AID 2283057). Particulars: primary human foreskin fibroblasts; actives raise or lower the signal. The method in brief: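 ELISA readout of EGFR on human dermal fibroblasts (primary foreskin cells), 24 h post-dosing; bidirectional curve fit vs DMSO baseline, gain or loss of signal scored.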

Read-out in assay [6]: Interleukin-8 (IL8), CXCL8 (gene 3576)
The assay is described as follows: BSK_hDFCGF_IL8: BioMAP Diversity Plus: hDFCGF Assay for Interleukin-8 (IL8) Biomarker Activity (AID 2283058). Conditions: primary human foreskin fibroblasts; actives raise or lower the signal. The procedure, abridged:
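Fibroblast monolayers (human foreskin, hDFCGF) received test chemical for 24 h before ELISA detection of IL-8; either increases or decreases relative to DMSO count as activity.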

Assay [7] in a line: BSK_hDFCGF_Proliferation: Cell Proliferation Assessment in the BioMAP Diversity Plus: hDFCGF Assay (AID 2283059).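 Further: curves fitted for both rise and fall of signal versus DMSO baseline.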 Conditions: primary human foreskin fibroblasts. The method in brief:
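Steps: dose primary human dermal fibroblasts (foreskin); […] fix in 10% TCA; stain with 0.1% SRB; read 560 nm; fit gain or loss of signal against DMSO.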

Read-out in assay [8]: Macrophage colony-stimulating factor (MCSF), CSF1 (gene 1435)
The assay is described as follows: BSK_hDFCGF_MCSF: BioMAP Diversity Plus: hDFCGF Assay for Macrophage colony-stimulating factor (MCSF) Biomarker Activity (AID 2283060). Particulars: primary human foreskin fibroblasts; actives raise or lower the signal. The method in brief:
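fibroblasts (human foreskin, primary), 24 h post-dose; M-CSF by ELISA; bidirectional fit, DMSO = baseline.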

Assay [9] in a line: BSK_hDFCGF_SRB: Viability Assessment in the BioMAP Diversity Plus: hDFCGF Assay (AID 2283061).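 Further: cells exposed to compound for 24 h before the read.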 Conditions: primary human foreskin fibroblasts. The method in brief: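 SRB-based viability read on primary human skin fibroblasts at 24 h: TCA fixation, 0.1% dye, 560 nm. Gain or loss of signal is fitted against the DMSO negative control.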
Read-out in assay [10]: TIMP metallopeptidase inhibitor 1 (TIMP1), TIMP1 (gene 7076)
The assay is described as follows: BSK_hDFCGF_TIMP1: BioMAP Diversity Plus: hDFCGF Assay for TIMP metallopeptidase inhibitor 1 (TIMP1) Biomarker Activity (AID 2283062). Particulars: primary human foreskin fibroblasts; actives raise or lower the signal. The procedure, abridged:
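Bidirectional curve fitting against DMSO baseline yielded this endpoint, based on ELISA detection of TIMP-1 in primary human foreskin fibroblasts exposed to compound for 24 h.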

As to `Cc1ccccc1OP(=O)(Oc1ccccc1)Oc1ccccc1`, the AC50 in assay [1] was 19 µM (active); in assay [4], 2.84 µM (active); in [7] it was 20 µM (active); in assay [8], 10.5 µM (active); in assay [9], 29.2 µM (active); in assay [10], 14.5 µM (active). Also, the result in assay [2], in [3], in [5] and in [6] was inactive.
Consider `CCC(C)(C#N)N=NC(C)(C#N)CC` (centres undefined), for which the outcome in assay [1], in assay [2], in assay [3], in assay [4], in [5] and in assay [6] was inactive. Besides, the outcome in assay [7], in [8], in assay [9] and in assay [10] was inactive.
On to `CCOP(=O)(OCC)OC(=CCl)c1ccc(Cl)cc1Cl`, for which the AC50 in assay [1] is 36.4 µM (active); in [2], 30.2 µM (active); in assay [3] it was 33.8 µM (active); in assay [7], 37.4 µM (active); in assay [8] it was 31 µM (active); in assay [9] it was 30.8 µM (active). Moreover, the AC50 in assay [10] is 30.1 µM (active). Also, in [6], the result was inactive.
On to `Clc1cccc(Cl)c1Cl`, for which the result in assay [1], in assay [2], in [3], in assay [6], in assay [7] and in assay [8] was inactive. For the same compound, the result in [9] and in [10] was inactive.
For `CC(C=O)Cc1ccc2c(c1)OCO2` (centres undefined), the result in assay [1], in assay [2], in assay [3], in assay [6], in [7] and in [8] was inactive. The outcome in assay [9] and in assay [10] was inactive.
In the case of `O=C(Cc1ccccc1)OCCc1ccccc1`, the outcome in [1], in assay [2], in [3], in assay [6], in assay [7] and in assay [8] was inactive. In addition, the outcome in assay [9] and in [10] was inactive.
`Oc1cccc(-c2ccccc2)c1`: the outcome in assay [1], in assay [2], in assay [5], in assay [6] and in assay [10] was inactive. Further, the AC50 is 31.7 µM (active) in [3], 35.3 µM (active) in assay [7], 33.7 µM (active) in assay [8] and 30.7 µM (active) in assay [9].
As to `O=C(CCl)NCO`, the outcome in [1], in assay [2], in assay [3], in assay [5], in [6] and in assay [7] was inactive. Moreover, the result in assay [8] and in assay [10] was inactive.
Take `C=CC(Cl)CCl` (centres undefined): the result in assay [1], in [2], in assay [6], in assay [8], in assay [9] and in [10] was inactive. Moreover, the AC50 in [3] was 0.921 µM (active); in assay [7], 20.4 µM (active).
With `c1ccc2sc(SNC3CCCCC3)nc2c1`, the outcome in assay [1], in assay [2], in assay [3], in assay [5], in assay [6] and in [7] was inactive. Besides, the result in assay [8], in assay [9] and in assay [10] was inactive.
For the compound `Cc1c([N+](=O)[O-])c(C)c([N+](=O)[O-])c(C(C)(C)C)c1[N+](=O)[O-]`, the outcome in assay [1], in [2], in [3], in [6], in [8] and in [9] was inactive. In addition, the result in assay [10] was inactive. In addition, the AC50 in assay [7] was 31.4 µM (active).
Take `O=[N+]([O-])c1ccc(Nc2ccccc2)cc1`: the outcome in assay [1], in assay [2], in assay [3], in [5], in assay [6] and in assay [7] was inactive. Further, the result in [8], in assay [9] and in assay [10] was inactive.
For the compound `CCCCN(CCCC)C(=S)[S-].CCCCN(CCCC)C(=S)[S-].[Ni+2]`, the outcome in assay [1], in assay [2], in assay [3], in assay [6], in assay [7] and in assay [8] was inactive. The outcome in [9] and in assay [10] was inactive.
In the case of `c1ccc(-c2cccc(-c3ccccc3)c2)cc1`, the AC50 in assay [1] was 29.5 µM (active); in [7], 11 µM (active); in assay [8], 20 µM (active); in assay [9], 12.2 µM (active); in assay [10], 20 µM (active). Moreover, the result in assay [2], in assay [3], in assay [5] and in [6] was inactive.
For `CCOP(=S)(OCC)SCS(=O)(=O)C(C)(C)C`, the result in [1], in assay [2], in [3], in assay [6], in [7] and in assay [8] was inactive. Also, the result in assay [9] and in [10] was inactive.
Regarding `CC(C)=CC1C(C(=O)OCc2cccc(Oc3ccccc3)c2)C1(C)C` (centres undefined), the result in [1], in [2], in [3] and in assay [6] was inactive. In addition, the AC50 is 20 µM (active) in assay [7], 7.43 µM (active) in assay [8], 12.4 µM (active) in assay [9] and 12.5 µM (active) in [10].
Take `CCOC(=O)CCN(SN(C)C(=O)Oc1cccc2c1OC(C)(C)C2)C(C)C`: the AC50 in [1] is 37.1 µM (active); in assay [2], 33.3 µM (active); in assay [3], 20 µM (active); in assay [7] it was 15.2 µM (active); in [8], 26 µM (active); in assay [9] it was 31 µM (active). In addition, the AC50 in assay [10] is 33.5 µM (active). Moreover, the outcome in assay [5] and in [6] was inactive.
As to `CCCCOC(=O)COC(=O)c1ccccc1C(=O)OCCCC`, the result in assay [1], in assay [2], in assay [3], in [6], in assay [7] and in assay [8] was inactive. The result in [9] and in assay [10] was inactive. In assay [7], the half-maximal activity concentration (AC50) is 20 µM (active).
